Data published in the supplement of paper PMC10849652.
The full data set covers some 8,800 targets. This sample favours those with a hit. About 0.5% of all pairs of compound and target were hits.

Assays:
Assay in all cases: log2 fold change, soluble protein after heating vs DMSO (PISA); higher = thermal stabilisation; K562 lysate, 10 uM; active = over 0.2 and 3.5 SD of the protein, either way, in both replicates (recomputed)
[1] = compound: C1=CC=C(C=C1)[C@H](COC2=CC3=C(C=C2)NC(=O)N3)NC(=O)C4=CC=CN(C4=O)CC5=CC(=C(C=C5)F)F
Method in brief: (§1)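 Values give the log-two fold change in thermal stability against solvent controls, from duplicates. Crude K562 extract at 1 mg/mL protein, made by dounce homogenisation in PBS pH 7.4 with 1 mM MgCl2, was treated with 10 μM compound for 30 min. After 3 min heating across 48°C-58°C, aliquots were pooled, adjusted to 0.5% NP-40 at 4°C and centrifuged at 21,000xg for 90 min. The supernatant was measured by TMTpro 16plex LC-MS/MS with channel sums equalised.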

[2] = compound: CC1=C(SC2=C1C(=N[C@H](C3=NN=C(N32)C)CC(=O)N)C4=CC=C(C=C4)Cl)C
Method in brief: as §1

[3] = compound: CC1=C2C(=CC=C1)N=C(N(C2=O)C3=CC=CC=C3C)CN4C=NC5=C(N=CN=C54)N
Method in brief: as §1

[4] = compound: Cc1sc2c(c1C)C(c1ccc(Cl)cc1)=N[C@@H](CC(=O)OC(C)(C)C)c1nnc(C)n1-2
Method in brief: as §1

[5] = compound: c1ccc([C@@H]2C[C@H]2NC2CCNCC2)cc1
Method in brief: as §1

Measured: log2 fold change

UCHL5 isoform 3 (UniProt Q9Y5K5)
Chain of UniProt Q9Y5K5 (Q9Y5K5 whole entry, looked up): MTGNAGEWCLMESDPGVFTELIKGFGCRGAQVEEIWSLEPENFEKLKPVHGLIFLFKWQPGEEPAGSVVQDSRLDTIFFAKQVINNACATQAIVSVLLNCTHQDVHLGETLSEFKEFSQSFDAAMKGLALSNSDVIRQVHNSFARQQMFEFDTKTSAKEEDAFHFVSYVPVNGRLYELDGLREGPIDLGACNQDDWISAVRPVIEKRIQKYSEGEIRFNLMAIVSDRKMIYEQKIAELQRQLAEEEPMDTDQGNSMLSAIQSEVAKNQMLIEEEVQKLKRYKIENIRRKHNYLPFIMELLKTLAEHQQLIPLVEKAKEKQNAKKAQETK
inactive: [1] -0.001 | [2] 0.033 | [3] 0.01 | [4] 0.015 | [5] 0.029

UBE2D1 (UniProt P51668)
Chain of UniProt P51668 (P51668 whole entry, looked up): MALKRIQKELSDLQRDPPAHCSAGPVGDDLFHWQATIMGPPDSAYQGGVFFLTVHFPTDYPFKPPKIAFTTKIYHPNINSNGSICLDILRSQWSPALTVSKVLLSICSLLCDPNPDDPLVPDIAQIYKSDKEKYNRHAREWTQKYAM
inactive: [1] 0.056 | [2] 0.066 | [3] 0.02 | [4] -0.082 | [5] 0.016

TRIM33 (UniProt H0Y612)
inactive: [1] -0.042 | [2] 0.008 | [3] 0.05 | [4] 0.021 | [5] 0.098

THOC5 (UniProt Q13769)
Chain of UniProt Q13769 (Q13769 whole entry, looked up): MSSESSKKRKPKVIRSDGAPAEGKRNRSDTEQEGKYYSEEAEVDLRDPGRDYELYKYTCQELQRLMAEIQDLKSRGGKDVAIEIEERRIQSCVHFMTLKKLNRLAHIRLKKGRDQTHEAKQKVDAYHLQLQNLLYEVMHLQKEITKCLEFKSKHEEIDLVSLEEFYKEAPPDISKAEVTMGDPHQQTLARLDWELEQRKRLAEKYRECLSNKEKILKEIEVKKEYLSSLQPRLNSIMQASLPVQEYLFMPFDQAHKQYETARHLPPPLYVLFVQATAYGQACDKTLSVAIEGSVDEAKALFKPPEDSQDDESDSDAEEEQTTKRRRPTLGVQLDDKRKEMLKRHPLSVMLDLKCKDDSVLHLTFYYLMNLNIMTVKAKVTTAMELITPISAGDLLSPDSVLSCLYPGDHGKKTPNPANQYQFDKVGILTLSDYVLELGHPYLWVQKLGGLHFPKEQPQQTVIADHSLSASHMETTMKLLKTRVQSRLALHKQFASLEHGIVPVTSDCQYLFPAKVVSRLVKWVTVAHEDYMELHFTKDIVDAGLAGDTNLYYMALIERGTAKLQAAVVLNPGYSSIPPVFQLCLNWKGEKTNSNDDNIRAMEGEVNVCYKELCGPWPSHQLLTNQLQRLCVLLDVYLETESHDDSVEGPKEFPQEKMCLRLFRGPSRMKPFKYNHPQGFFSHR
inactive: [1] 0.026 | [2] 0.048 | [3] 0.016 | [4] -0.01 | [5] 0.006

TROAP (UniProt Q12815)
Chain of UniProt Q12815 (Q12815 whole entry, looked up): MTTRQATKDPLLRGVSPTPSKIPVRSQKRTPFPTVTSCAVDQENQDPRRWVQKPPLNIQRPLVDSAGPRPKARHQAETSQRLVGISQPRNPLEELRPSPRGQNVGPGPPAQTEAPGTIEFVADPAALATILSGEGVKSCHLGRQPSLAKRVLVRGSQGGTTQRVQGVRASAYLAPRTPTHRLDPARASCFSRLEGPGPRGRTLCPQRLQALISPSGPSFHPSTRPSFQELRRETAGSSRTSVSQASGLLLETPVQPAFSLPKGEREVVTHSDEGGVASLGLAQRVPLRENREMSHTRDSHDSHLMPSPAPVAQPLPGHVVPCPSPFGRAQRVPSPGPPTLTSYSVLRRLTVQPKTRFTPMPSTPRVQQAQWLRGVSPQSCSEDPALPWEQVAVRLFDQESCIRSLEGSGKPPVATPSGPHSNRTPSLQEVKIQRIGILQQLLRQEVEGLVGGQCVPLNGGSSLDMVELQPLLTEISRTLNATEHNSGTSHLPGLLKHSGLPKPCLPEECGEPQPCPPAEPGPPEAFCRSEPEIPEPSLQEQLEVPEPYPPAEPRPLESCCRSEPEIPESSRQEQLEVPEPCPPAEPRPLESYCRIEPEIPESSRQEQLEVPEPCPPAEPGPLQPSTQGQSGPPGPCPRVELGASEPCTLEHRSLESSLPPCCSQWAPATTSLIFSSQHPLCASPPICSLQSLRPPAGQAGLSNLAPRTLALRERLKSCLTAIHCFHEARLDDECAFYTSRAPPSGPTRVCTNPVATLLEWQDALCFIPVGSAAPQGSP
inactive: [1] -0.008 | [2] 0.12 | [3] 0.024 | [4] 0.057 | [5] 0.096

TCF12 isoform 3 (UniProt Q99081)
Chain of UniProt Q99081 (Q99081 whole entry, looked up): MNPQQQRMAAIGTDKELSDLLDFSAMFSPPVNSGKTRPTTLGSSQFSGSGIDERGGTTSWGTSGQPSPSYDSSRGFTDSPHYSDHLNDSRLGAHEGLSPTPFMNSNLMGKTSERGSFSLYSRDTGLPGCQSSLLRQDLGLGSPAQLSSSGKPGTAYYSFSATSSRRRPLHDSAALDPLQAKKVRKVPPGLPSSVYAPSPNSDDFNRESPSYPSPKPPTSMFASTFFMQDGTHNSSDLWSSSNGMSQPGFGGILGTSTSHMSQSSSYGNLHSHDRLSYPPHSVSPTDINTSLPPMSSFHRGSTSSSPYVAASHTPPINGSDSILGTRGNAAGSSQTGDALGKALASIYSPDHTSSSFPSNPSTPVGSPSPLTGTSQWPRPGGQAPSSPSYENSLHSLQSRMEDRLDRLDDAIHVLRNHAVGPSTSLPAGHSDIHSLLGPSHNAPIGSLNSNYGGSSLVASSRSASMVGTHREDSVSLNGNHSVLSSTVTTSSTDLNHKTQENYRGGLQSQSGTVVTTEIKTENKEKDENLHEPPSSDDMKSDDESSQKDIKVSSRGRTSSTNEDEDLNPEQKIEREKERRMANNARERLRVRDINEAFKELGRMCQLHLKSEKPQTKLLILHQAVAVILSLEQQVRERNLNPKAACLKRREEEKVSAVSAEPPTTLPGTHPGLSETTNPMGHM
inactive: [1] 0.062 | [2] -0.072 | [3] 0.014 | [4] -0.048 | [5] -0.046

TUBGCP2 isoform 4 (UniProt Q9BSJ2)
Chain of UniProt Q9BSJ2 (Q9BSJ2 whole entry, looked up): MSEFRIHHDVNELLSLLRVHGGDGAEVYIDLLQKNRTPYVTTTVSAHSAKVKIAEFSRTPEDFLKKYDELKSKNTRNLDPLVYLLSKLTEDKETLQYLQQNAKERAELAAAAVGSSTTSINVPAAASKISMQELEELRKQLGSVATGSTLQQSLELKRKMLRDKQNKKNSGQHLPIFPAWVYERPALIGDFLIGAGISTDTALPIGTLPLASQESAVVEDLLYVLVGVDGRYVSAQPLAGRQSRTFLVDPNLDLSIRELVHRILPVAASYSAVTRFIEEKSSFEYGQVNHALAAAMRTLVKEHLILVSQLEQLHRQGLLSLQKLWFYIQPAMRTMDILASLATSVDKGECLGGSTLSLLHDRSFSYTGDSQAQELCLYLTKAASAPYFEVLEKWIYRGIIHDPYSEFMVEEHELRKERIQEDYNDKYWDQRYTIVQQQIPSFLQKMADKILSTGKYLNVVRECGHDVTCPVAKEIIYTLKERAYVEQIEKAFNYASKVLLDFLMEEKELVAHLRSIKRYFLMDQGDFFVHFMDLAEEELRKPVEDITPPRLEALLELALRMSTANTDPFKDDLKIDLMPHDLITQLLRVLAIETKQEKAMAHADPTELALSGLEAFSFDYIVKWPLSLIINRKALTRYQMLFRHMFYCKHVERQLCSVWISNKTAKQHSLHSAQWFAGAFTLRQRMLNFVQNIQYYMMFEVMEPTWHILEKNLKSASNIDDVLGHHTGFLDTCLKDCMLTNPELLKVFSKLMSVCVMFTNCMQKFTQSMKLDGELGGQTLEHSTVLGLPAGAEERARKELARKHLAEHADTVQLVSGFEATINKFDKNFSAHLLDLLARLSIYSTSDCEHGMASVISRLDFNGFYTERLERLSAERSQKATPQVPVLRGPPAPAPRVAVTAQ
inactive: [1] 0.009 | [2] -0.015 | [3] 0.035 | [4] 0.018 | [5] 0.097

TMEM177 (UniProt Q53S58)
Chain of UniProt Q53S58 (Q53S58 whole entry, looked up): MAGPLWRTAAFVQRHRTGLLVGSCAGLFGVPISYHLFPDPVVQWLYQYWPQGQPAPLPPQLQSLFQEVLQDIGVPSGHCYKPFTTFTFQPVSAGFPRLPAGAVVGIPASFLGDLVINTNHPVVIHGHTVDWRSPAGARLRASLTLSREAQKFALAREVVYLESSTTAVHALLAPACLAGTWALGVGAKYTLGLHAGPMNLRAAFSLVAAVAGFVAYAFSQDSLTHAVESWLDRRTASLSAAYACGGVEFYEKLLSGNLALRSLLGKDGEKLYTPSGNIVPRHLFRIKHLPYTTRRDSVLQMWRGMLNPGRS
inactive: [1] 0.002 | [2] -0.009 | [3] 0.015 | [5] 0.068

TPM3 isoform 3 (UniProt P06753)
Chain of UniProt P06753 (P06753 whole entry, looked up): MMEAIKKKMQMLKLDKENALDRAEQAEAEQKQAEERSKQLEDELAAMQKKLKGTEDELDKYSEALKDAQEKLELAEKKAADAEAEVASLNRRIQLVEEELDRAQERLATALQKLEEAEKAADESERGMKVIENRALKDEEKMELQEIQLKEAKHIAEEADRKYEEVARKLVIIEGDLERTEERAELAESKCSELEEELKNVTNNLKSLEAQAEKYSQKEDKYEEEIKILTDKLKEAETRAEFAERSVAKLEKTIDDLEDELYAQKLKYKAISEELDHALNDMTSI
inactive: [3] -0.048 | [4] -0.041 | [5] -0.266
